Inconclusive results are not listed. The source made the active and inactive calls. How the source made its calls, unless noted: active means hit-call score of the fitted dose curve at least 0.9, where 1 is the maximum; inactive means score below 0.9.
Tests used:
[1] = CCTE_Shafer_MEA_dev_inter_network_spike_interval_mean: CCTE's Neural Network Formation Assay for Mean Inter-network Spike Interval, Shafer Lab (AID 2284047);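 on AC50: potency for a decrease in mean inter-network spike interval below DMSO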
Procedure, shortened: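 Primary rat cortical neurons on PEI-coated 48-well MEAs (16 electrodes/well) were exposed from plating day 0 to DIV 12, with dosing renewed at DIV 5 and 9. Recordings at DIV 5, 7, 9, 12 were collapsed by trapezoidal AUC, loss-of-signal fit vs DMSO.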

[2] = CCTE_Shafer_MEA_dev_network_spike_number: CCTE's Neural Network Formation Assay for Number of Network Spikes, Shafer Lab (AID 2284048);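 further: synchronized bursts across electrodes counted on days 5 7 9 12 and integrated as AUC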
Procedure, shortened: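 Primary rat cortical neurons on PEI/laminin 48-well MEA plates, dosed from plating day 0 for 12 days, renewed at DIV 5 and 9. Network spike counts recorded DIV 5, 7, 9, 12, collapsed as trapezoidal AUC; DMSO baseline.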

[3] = CCTE_Shafer_MEA_dev_network_spike_peak: CCTE's Neural Network Formation Assay for Mean Number of Electrodes in Network Spike, Shafer Lab (AID 2284049);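 on AC50: fitted for loss of signal meaning fewer electrodes in network spikes than DMSO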
Procedure, shortened: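 Network-spike peak electrode count from recordings on days 5, 7, 9 and 12 was combined as trapezoidal area under the curve. Rat cortical cultures were treated continuously from plating, with compound renewed at each feed (DIV 5, 9); fits versus DMSO.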

[4] = CCTE_Shafer_MEA_dev_spike_duration_mean: CCTE's Neural Network Formation Assay for Mean Spike Duration, Shafer Lab (AID 2284051);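 further: mean network spike duration pooled as area under curve over DIV 5 to 12 recordings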;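 on AC50: potency for a decrease in mean network spike duration versus DMSO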
Procedure, shortened: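 Rat cortical primary cultures, 48-well MEA (16 electrodes/well); compound from plating, renewed DIV 5, 9. Network spike duration (AxIS adaptive detector) recorded DIV 5/7/9/12, combined as trapezoidal AUC; loss direction vs DMSO.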

[5] = CCTE_Shafer_MEA_dev_network_spike_duration_std: CCTE's Neural Network Formation Assay for Standard Deviation of Network Spike Duration, Shafer Lab (AID 2284052);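 further: area under curve of spike duration SD across recording days 5 to 12; hits are decreases in network spike duration SD versus DMSO vehicle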
Procedure, shortened: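 Rat cortical cultures, 1.5 x 10^5 cells/well, exposed continuously from plating to DIV 12 with media/compound renewal at DIV 5, 9. Spontaneous activity recorded DIV 5/7/9/12, AxIS adaptive spike detector; AUC across days; negative direction vs DMSO.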

[6] = CCTE_Shafer_MEA_dev_per_network_spike_spike_number_mean: CCTE's Neural Network Formation Assay for Mean Number of Spikes in a Network Spike, Shafer Lab (AID 2284053);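 on AC50: fitted as decrease in spikes per network spike relative to DMSO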
Procedure, shortened: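 Rat cortical primary cultures on 48-well MEA; compound from day 0, re-dosed with full media change DIV 5, 9. Recorded DIV 5, 7, 9, 12; spikes in 0.05 s window at network-spike peak ÷ total network spikes; AUC; loss vs DMSO.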

[7] = CCTE_Shafer_MEA_dev_per_network_spike_spike_percent: CCTE's Neural Network Formation Assay for Percent of Spikes in a Network Spike, Shafer Lab (AID 2284054)
Procedure, shortened: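 Rat primary cortical neurons were grown on 48-well MEA plates (16 electrodes/well), exposed from plating day 0 through day 12, with treatment renewed on DIV 5 and 9. Percent of spikes within 0.05 s network-spike peaks was measured, summarised as AUC across days 5, 7, 9, 12.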

[8] = CCTE_Shafer_MEA_dev_LDH: CCTE's Lactate Dehydrogenase Assay for Cytotoxicity in the Neural Network Formation Assay, Shafer Lab (AID 2284068; active means hit-call score of the fitted dose curve at least 0.9, where 1 is the maximum;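 further: exposure for twelve days from plating with re-dosing on DIV 5 and 9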)
Procedure, shortened: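 Rat cortical primary neurons, MEA culture; dosing day 0–12, full medium plus compound exchange DIV 5, 9. Read-out: LDH enzyme activity, spectrophotometric. DMSO = negative control/baseline; signal loss → cytotoxicity.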

[9] = CCTE_Shafer_MEA_dev_AB: CCTE's Alamar Blue Assay for Cytotoxicity in the Neural Network Formation Assay, Shafer Lab (AID 2284083; active means hit-call score of the fitted dose curve at least 0.9, where 1 is the maximum;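 further: resazurin reduction fluorescence as viability of cultured neurons; twelve days of exposure from plating with re-dosing on DIV 5 and 9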)
Procedure, shortened: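 Rat cortical primary cultures, 1.5 x 10^5 cells/well on MEA; continuous compound exposure over 12 days of network development, re-dosed with full medium change DIV 5 and 9. Alamar Blue fluorescence; loss of signal = cytotoxicity vs DMSO baseline.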

[10] = CCTE_Shafer_MEA_dev_mutual_information_norm: CCTE's Neural Network Formation Assay for Mutual Information Normalization, Shafer Lab (AID 2284091);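 on AC50: mutual information between electrodes summarised as area under curve across four recording days; potency is for a decrease in mutual information relative to DMSO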
Procedure, shortened: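 Primary rat cortical neurons on PEI-coated 48-well MEA plates, 1.5 x 10^5 cells/well, exposed from day 0 through day 12 with re-dosing at DIV 5 and 9. Mutual information between electrodes recorded days 5, 7, 9, 12; trapezoidal AUC, loss-of-signal fit versus DMSO.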

[11] = CCTE_Shafer_MEA_dev_correlation_coefficient_mean: CCTE's Neural Network Formation Assay for Mean Correlation Coefficient, Shafer Lab (AID 2284093);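 on AC50: well mean pairwise spike train correlation integrated as AUC over recording days 5 to 12; potency fitted for loss of correlation relative to DMSO vehicle wells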
Procedure, shortened: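 Rat cortical cultures, 1.5 x 10^5 cells/well, dosed from day 0 for 12 days. Spontaneous spikes recorded DIV 5/7/9/12; electrode-pair correlation coefficients averaged, AUC taken. Fit in loss direction vs DMSO.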

DIO2 (gene 1734) = assay: CCTE_GLTED_hDIO2: CCTE's human Deiodinase 2 (DIO2) Inhibition Assay, Great Lakes Toxicology and Ecology Division (GLTED) Lab (AID 2284050; active means hit-call score of the fitted dose curve at least 0.9, where 1 is the maximum)
Procedure, shortened: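 In this cell-free test, chemicals are exposed to human deiodinase type 2 for 3 hours. Released iodide is determined spectrophotometrically via the Sandell-Kolthoff method, and signal loss relative to DMSO is fitted.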

DIO3 (gene 1735) = assay: CCTE_GLTED_hDIO3: CCTE's human Deiodinase 3 (DIO3) Inhibition Assay, Great Lakes Toxicology and Ecology Division (GLTED) Lab (AID 2284055; active means hit-call score of the fitted dose curve at least 0.9, where 1 is the maximum;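 further: potency is for inhibition seen as loss of released iodide signal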)
Procedure, shortened: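 Enzyme activity is tracked as iodide release from substrate by recombinant human DIO3 over 3 h with chemical present. A second Sandell-Kolthoff step converts iodide to an absorbance signal, fitted relative to DMSO.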

[12] = CCTE_Shafer_MEA_acute_LDH: CCTE's Lactate Dehydrogenase Assay for Cytotoxicity in the Neural Acute Assay, Shafer Lab (AID 2284086; active means hit-call score of the fitted dose curve at least 0.9, where 1 is the maximum;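 further: active means LDH release rises above DMSO vehicle level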)
Procedure, shortened: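 Released lactate dehydrogenase, read at 490 nm, indicated cytotoxicity after acute 40-min compound treatment of rat cortical neuron networks grown on 48-well MEA plates.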

[13] = CCTE_Shafer_MEA_acute_AB: CCTE's Alamar Blue Assay for Cytotoxicity in the Neural Acute Assay, Shafer Lab (AID 2284069; active means hit-call score of the fitted dose curve at least 0.9, where 1 is the maximum;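 further: active compounds lower the viability signal compared with DMSO wells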)
Procedure, shortened: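 Read-out: resazurin fluorescence (ex 544, em 590 nm) after CTB reagent at 1:6 dilution in fresh media. Cells: primary rat cortical neuron networks, DIV 13 or 15, chemically exposed on MEA plates; DMSO as negative control/baseline.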

[14] = CCTE_Mundy_HCI_Cortical_Synap_Neur_Matur_NeuriteSpotCountPerNeuriteLength: CCTE's Synaptogenesis and Neurite Maturation Assay in rat cortical cells for Neurite Spot Count per Neurite Length, Mundy Lab (AID 2284210)
Procedure, shortened: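 Rat primary cortical cultures, AraC added at DIV 5 to suppress glia; chemical exposure from DIV 7 to DIV 12. Fixed cells stained for MAP2 and synaptophysin plus Hoechst; synaptophysin puncta per neurite length quantified by high-content imaging, relative to DMSO.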

[15] = CCTE_Mundy_HCI_Cortical_Synap_Neur_Matur_BPCount: CCTE's Synaptogenesis and Neurite Maturation Assay in rat cortical cells for Branch Point Count, Mundy Lab (AID 2284211)
Procedure, shortened: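 Branch point number is quantified by automated imaging of fluorescently labelled neurites and synapses in rat primary cortical neurons exposed from DIV 7 to DIV 12. Activity is analysed relative to DMSO negative control.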

Measured: AC50

COc1ccc(-n2nc(C(F)F)cc2-c2ccc(S(C)=O)cc2)cc1 (centres undefined)
inactive: [1] | [2] | [5] | [6] | [7] | [9] | [10] | [11]
active: [3] 1.98 µM | [4] 1.98 µM | [8] 0.603 µM

COc1cccc(-c2ccc(/C=C\CN3CCCCCC3)cc2Cl)c1
inactive: [12]
active: DIO2 (gene 1734) 77.7 µM | DIO3 (gene 1735) 32.8 µM

CCOc1cccc(-n2cc(C(=O)N3CCN(c4cc(C(=O)O)c5ccccc5c4)CC3)nc2-c2ccc(C)cc2)c1
active: DIO2 (gene 1734) 100 µM | DIO3 (gene 1735) 140 µM

CC(C)=CCCC(C)=CC=O
inactive: [13] | [12]
active: DIO2 (gene 1734) 100 µM | DIO3 (gene 1735) 31.3 µM

CNCc1ccc(NC(=O)c2c[nH]c3c2C(=O)CCC3)cc1
inactive: [1] | [2] | [5] | [7] | [9] | [11]
active: [3] 2.03 µM | [4] 0.666 µM | [6] 2.49 µM | [8] 0.865 µM | [10] 0.755 µM

CC[C@H](C)C(=O)O[C@H]1C[C@@H](C)C=C2C=C[C@H](C)[C@H](CC[C@@H]3C[C@@H](O)CC(=O)O3)[C@H]21
active: [1] 1.98 µM | [3] 1.56 µM | DIO2 (gene 1734) 82.5 µM | [4] 2.55 µM | [6] 2.22 µM | [7] 1.77 µM | DIO3 (gene 1735) 100 µM | [8] 0.956 µM | [9] 10 µM | [11] 0.0169 µM
inactive: [2] | [5] | [10]

O=C(OC[C@H]1O[C@@H](OC(=O)c2cc(O)c(O)c(OC(=O)c3cc(O)c(O)c(O)c3)c2)[C@H](OC(=O)c2cc(O)c(O)c(OC(=O)c3cc(O)c(O)c(O)c3)c2)[C@@H](OC(=O)c2cc(O)c(O)c(OC(=O)c3cc(O)c(O)c(O)c3)c2)[C@@H]1OC(=O)c1cc(O)c(O)c(OC(=O)c2cc(O)c(O)c(O)c2)c1)c1cc(O)c(O)c(OC(=O)c2cc(O)c(O)c(O)c2)c1
active: DIO2 (gene 1734) 22.4 µM | DIO3 (gene 1735) 14.8 µM

Clc1nc(Cl)c(Cl)c(Cl)c1Cl
active: DIO2 (gene 1734) 14.8 µM | DIO3 (gene 1735) 0.92 µM

Cn1cnc([N+](=O)[O-])c1Sc1ncnc2nc[nH]c12
inactive: [12]

CCCCCCc1ccc(O)cc1O
inactive: [12]

CCOC(=O)c1ccc(C2CCC(NC[C@H](O)COc3ccc(O)c(NS(C)(=O)=O)c3)CC2)cc1 (some centres undefined)
active: DIO2 (gene 1734) 105 µM | DIO3 (gene 1735) 126 µM
inactive: [13] | [12]

Cc1[nH]cnc1C[C@H]1CCc2c(C)c3ccccc3n2C1=O
inactive: [13] | [12]

On1ccccc1=S
inactive: [13] | [12]

CCC(C)(C)C(=O)O[C@H]1C[C@@H](C)C=C2C=C[C@H](C)[C@H](CC[C@@H]3C[C@@H](O)CC(=O)O3)[C@H]21
inactive: [2] | [5] | [12] | [10]
active: [1] 0.506 µM | [3] 0.688 µM | DIO2 (gene 1734) 64.5 µM | [4] 1.03 µM | [6] 1.1 µM | [7] 0.844 µM | DIO3 (gene 1735) 97.8 µM | [8] 0.368 µM | [9] 1.75 µM | [11] 1.51 µM

Cn1c(=O)c2c(ncn2C)n(C)c1=O
inactive: [1] | [2] | [3] | [4] | [5] | [6] | [7] | [13] | [10] | [11] | [14] | [15]

From PubChem BioAssay (EPA / NIEHS)
